Experimental findings from PubChem BioAssay are described below.

For orientation: inhibition means the relative decrease from the control value, in per cent.

SMILES strings stand for the structures.

A short description of this test: inhibitors of PAF-induced NFkB signaling in CF airway cells, dose response, cell-based, uHTS hits, panel, cytotoxicity readout (AID 624344). The following applies: CF bronchial epithelial cells, PAF-induced NFkB reporter inhibition, with PAF, run 2; at 79 µM (top of the series) unless noted.
As for `c1cc(-c2cnc3cccnn23)c2cccnc2c1`, the inhibition was found to be 105%. For `O=C(NC1CCCC(C(F)(F)F)C1)c1ccc([N+](=O)[O-])o1` (stereo not given), the inhibition amounted to 103%. In the case of `CC1C(c2ccccc2)OCCN1C(=S)Nc1ccc(S(=O)(=O)N2CCCCC2)cc1` (stereo not given), the inhibition came to 106%. In the case of `COc1ccc(COc2cc(-c3cccc(OC)c3)nc3ccc(NC(=O)c4cccnc4)cc23)cc1` it was 95.2%. With `C[C@@H]1CC=C[C@H]2[C@H]1C(=O)N(Cc1ccccc1)[C@H]2c1ccc2ccccc2c1Br`, the inhibition amounted to 93.6%. Consider `COc1cc(C2c3cc4c(cc3C3OC(=O)C2C3CO)OCO4)cc(OC)c1OC` (stereo not given), for which the inhibition was determined as 94.7%.

As for `CC(C)(CO)CNc1ccn2nccc2n1`, the inhibition worked out at 99.8%. In the case of `c1ccc2c(-c3cncc4ccccc34)cncc2c1`, the inhibition came out at 99.8%.

Consider `CCCCCCc1cc2cc(S(=O)(=O)c3ccc(F)cc3)c(=O)oc2cc1O`, for which the inhibition stood at 87.3%.

In the case of `C=CCn1cnc2c(c1=O)c1nc3ccccc3nc1n2/N=C/c1cc(OC)c(OC)c(OC)c1`, the inhibition came out at 102%. `CC1(C)Cc2c(ccc3ccccc23)C(=O)N1`: the inhibition is 111%. Regarding `COc1ccc(S(=O)(=O)N2c3ccc(F)cc3CCC2C)cc1` (stereo not given), the inhibition was determined as 71.7%.

As for `C=C1C(=O)[C@]23C[C@H]1CCC2[C@]1(C)C(=O)CC[C@@](C)(C(=O)O)C1C[C@@H]3O` (stereo not given in full), the inhibition stood at 89.8%. `O=c1cc(-c2ccccc2Cl)oc2cc(O)cc(O)c12`: the inhibition was 93.7%.

Take `COc1ccc(-c2csc(/C(C#N)=C\c3ccc(O)c([N+](=O)[O-])c3)n2)cc1OC`: the inhibition came out at 102%. Regarding `CCOc1ccc(C(C(=O)NCC2CCCO2)N(Cc2cccs2)C(=O)c2snc(C(N)=O)c2N)cc1` (stereo not given), the inhibition turned out to be 92.5%.

Regarding `COc1ccc2c(=O)cc(-c3ccncc3)oc2c1OC`, the inhibition amounted to 103%. In the case of `O=c1[nH]c(C2CCN(S(=O)(=O)c3ccc4c(c3)OCCO4)CC2)nc2c1nnn2Cc1c(F)cccc1Cl` it was 101%.

On to `Cc1ccc(CSc2nccc(-c3c(C)nc4ccccn34)n2)cc1`, for which the inhibition worked out at 102%. On to `Cc1nn(-c2ccccn2)c2c1-c1nc(N)ncc1CC2`, for which the inhibition was determined as 102%.

For `CCN(CC)CCNC(=O)c1ccc(NC(=O)C2CCN(c3ncnc4sc(C)c(C)c34)CC2)cc1`, the inhibition was found to be 103%.

Consider `CCc1ccccc1NC(=O)CN(C)C(=O)Cn1ncc(Cl)c(Cl)c1=O`, for which the inhibition came to 101%. `Cc1ccsc1CN(C)c1ncnc2ccc(-c3ccoc3)cc12`: the inhibition was determined as 93.8%. Consider `CCSc1nsc(NC(=O)Nc2cccc(OC)c2)n1`, for which the inhibition was found to be 113%. For `CC(C)(C)S(=O)N1Cc2cc(C(=O)NCC(F)(F)F)nc(-c3cccc(-c4cccc(F)c4)c3)c2[C@@H]1CCO` (stereo not given in full), the inhibition came to 103%.

Take `Cc1ccc(Nc2nc3nonc3[nH]c2=O)cc1Cl`: the inhibition amounted to 104%.

With `CC(C)Cc1nc2oc3c(NCC4CCCO4)ncnc3c2c2c1CCC2` (stereo not given), the inhibition was 98.5%.

On to `COc1ccc2[nH]c3c(c2c1)CCN1C(=O)C(CC(=O)NCCC2=CCCCC2)C[C@H](C(=O)N2CCCCC2)[C@@]31CCc1ccccc1` (stereo not given in full), for which the inhibition came to 40.2% [at 39.5 µM]. `O=S(=O)(c1cccc2cnccc12)N1CCCNCC1`: the inhibition was 105%. For `Cc1cc(C)nc(Sc2ncnc(N)c2[N+](=O)[O-])n1`, the inhibition was 88.9%. Regarding `CC(=O)OC1CCC2(C)C(CCC3C4CC=C(C(C)=O)C4(C)OC(=O)CC32)C1` (stereo not given), the inhibition turned out to be 104%. Consider `Clc1ccc(CSc2nnc(-c3ccncc3)o2)cc1`, for which the inhibition came to 83.7%.

In the case of `O=C(Nc1ccc2c(c1)OCCO2)c1cc(-c2ccccn2)nc2ccc(Br)cc12`, the inhibition stood at 68.9%. For the compound `CCOC(=O)c1c(C)[nH]c(C(=O)N/N=C/c2ccc(Br)cc2)c1C`, the inhibition is 83.1%. Consider `Cc1ccc(CNc2ncnc3ccc(-c4ccoc4C)cc23)o1`, for which the inhibition came to 89.6%. In the case of `O=[N+]([O-])c1ccc(O)c(C2CCCCC2)c1`, the inhibition amounted to 103%. In the case of `Cc1ccc(NC(=O)/C=C/c2ccco2)nc1` it was 99.8%. Consider `O=C1/C(=C/c2cccnc2)CCc2c1[nH]c1ccccc21`, for which the inhibition worked out at 109%. Consider `Oc1ccc(Cl)cc1Cc1cc(Cl)ccc1O`, for which the inhibition worked out at 107%. As for `CC1(Cc2cccc(F)c2)C(=O)Nc2ccc(-c3cccnc3)cc21` (stereo not given), the inhibition was found to be 98.2%.
